Results on 19 molecules are retold here after PubChem BioAssay (EPA / NIEHS).

Where “and” joins values, the source holds several entries; their conditions need not be identical. Identical values can stand only once. Inconclusive results are not listed. Where a structure was tested more than once in an assay, its records may differ in their call. Calls of active or inactive are those of the source. The calls were made as follows, unless noted: active = hit-call score of the fitted dose curve at least 0.9, where 1 is the maximum; inactive = score below 0.9.

The first experiment is described as follows: CCTE_Shafer_MEA_dev_bursting_electrodes_number: CCTE's Neural Network Formation Assay for Number of Bursting Electrodes, Shafer Lab (AID 2284043; active = hit-call score of the fitted dose curve at least 0.9, where 1 is the maximum;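 as to AC50: potency is for loss of bursting electrodes relative to DMSO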). An outline of the steps: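 Read-out is the per-well number of electrodes bursting at least once every 2 minutes, recorded on days 5, 7, 9 and 12 and collapsed by trapezoidal area under the curve. Cultures were primary rat cortical neurons on MEA plates, treated continuously from plating.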
As to `FC(F)(F)C(F)(F)C(F)(F)C(F)(F)C(F)(F)C(F)(F)I`, the molecule was classed as inactive. Regarding `CCCC(CCC)C(=O)O`, the molecule was classed as inactive. `CCOc1ccc2[nH]cc(C(=O)NCc3ccccc3)c(=O)c2n1`: the AC50 was 804 nM (active).

On to `NNC(=O)c1ccncc1`, for which the AC50 was 595 nM (active). On to `Cn1cc[nH]c1=S`, for which the result was inactive.

For `OC(O)(C(F)C(O)(O)C(F)(F)F)C(F)(F)F`, the call was inactive. `C[C@]12C=CC(=O)C=C1CC[C@H]1[C@@H]3C[C@@H](O)[C@](O)(C(=O)CO)[C@@]3(C)C[C@H](O)[C@@]12F`: the result was inactive. Same read-out and setting: then `c1ccc2cc3ccccc3cc2c1`, with “inactive”; and `FC(F)(F)COC(OCC(F)(F)F)OCC(F)(F)F`, with “inactive”.

As to `COc1cc2c(c(OC)c1OC)-c1ccc(OC)c(=O)cc1[C@@H](NC(C)=O)CC2`, the AC50 was 27 nM (active). For the molecule `O=C(Cl)C(F)(F)C(F)(F)C(F)(F)C(=O)Cl`, the call was inactive. For the molecule `CCN(CC)C(=S)SSC(=S)N(CC)CC`, the AC50 was 108 nM (active) and 46.3 nM (active). Same read-out and setting: then `c1ccc2c(c1)-c1cccc3c1c-2cc1ccccc13`, with 5070 nM (active). For `NCC(F)(F)C(F)(F)C(F)(F)C(F)(F)F`, the molecule was called inactive. Still for that read-out and setting: the same measure for `NC(=O)N1c2ccccc2C=Cc2ccccc21`: “inactive”. With `Nc1ccn([C@@H]2O[C@H](CO)[C@@H](O)[C@@H]2O)c(=O)n1`, the AC50 is 195 nM (active) and 215 nM (active).

The next experiment can be described thus: CCTE_Shafer_MEA_dev_per_burst_interspike_interval: CCTE's Neural Network Formation Assay for Burst Interspike Interval, Shafer Lab (AID 2284044).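 As to AC50: potency for a decrease of within-burst interspike interval below DMSO level.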 A digest of the protocol: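 Readout is the average time between spikes inside single-electrode bursts, taken as a well mean across bursting electrodes. Cortical neurons from rat developed networks on MEA plates under continuous 12-day exposure; recordings on days 5, 7, 9 and 12 were integrated by trapezoidal AUC.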
Turning to `OC(Cn1cncn1)(Cn1cncn1)c1ccc(F)cc1F`, the molecule was called inactive.

For the molecule `FC(F)(F)C(F)(F)C(F)(F)C(F)(F)C(F)(F)C(F)(F)I`, the molecule was called inactive. The same measure, in the same setting: then `CCCC(CCC)C(=O)O`, with “inactive”; and `CCOc1ccc2[nH]cc(C(=O)NCc3ccccc3)c(=O)c2n1`, with “inactive”; and `NNC(=O)c1ccncc1`, with “inactive”. In the case of `Cn1cc[nH]c1=S`, the molecule was classed as inactive. `OC(O)(C(F)C(O)(O)C(F)(F)F)C(F)(F)F`: the result was inactive. On to `CC[C@H](C)C(=O)O[C@H]1C[C@H](O)C=C2C=C[C@H](C)[C@H](CC[C@@H](O)C[C@@H](O)CC(=O)O)[C@H]21`, for which the molecule was classed as inactive. On the same count and under the same terms, the same measure for `C[C@]12C=CC(=O)C=C1CC[C@H]1[C@@H]3C[C@@H](O)[C@](O)(C(=O)CO)[C@@]3(C)C[C@H](O)[C@@]12F`: “inactive”. On the same count and under the same terms, then `OCCC(F)(F)C(F)(F)C(F)(F)C(F)(F)F`, with “inactive”; and `c1ccc2cc3ccccc3cc2c1`, with “inactive”. The same measure, in the same setting: then `FC(F)(F)COC(OCC(F)(F)F)OCC(F)(F)F`, with “inactive”. With `COc1cc2c(c(OC)c1OC)-c1ccc(OC)c(=O)cc1[C@@H](NC(C)=O)CC2`, the AC50 was 6.47 nM (active). Consider `O=C(Cl)C(F)(F)C(F)(F)C(F)(F)C(=O)Cl`, for which the result was inactive. As to `CCN(CC)C(=S)SSC(=S)N(CC)CC`, the AC50 is 157 nM (active) and 39.7 nM (active).

In the case of `c1ccc2c(c1)-c1cccc3c1c-2cc1ccccc13`, the outcome was inactive. On the same count and under the same terms, the same measure for `NCC(F)(F)C(F)(F)C(F)(F)C(F)(F)F`: “inactive”. As to `NC(=O)N1c2ccccc2C=Cc2ccccc21`, the outcome was inactive. `Nc1ccn([C@@H]2O[C@H](CO)[C@@H](O)[C@@H]2O)c(=O)n1`: the AC50 was 254 nM (active) and the call was inactive.

The AC50 is the midpoint of the concentration-response curve, whichever way the signal moves.
